From PubChem BioAssay (NCATS)
Records with an inconclusive call do not appear. Entries that show only a call come without a potency. The source made the active and inactive calls. The call rests on the fitted dose curve; in most records, active means well fitted inhibition curve with a large enough effect; inconclusive means small, poorly fitted or top-dose-only effect; inactive means flat fitted curve, though single readings scatter.

Biological target: Lysine-specific demethylase 5B (Homo sapiens) (UniProt Q9UGL1)
Test: Optimization screen for KDM5B Histone Demethylases FDH coupled qHTS against the LOPAC library (AID 1347166)
Settings: KDM5B demethylation, FDH-coupled NADH fluorescence (FDH is formaldehyde dehydrogenase); series mostly up to 57.5 µM
Outline: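 KDM5BDeltaAP (200nM final) in 50mM HEPES pH 7.5, 0.01% Tween-20 was preincubated with compound for 10 min at room temperature. A substrate mix of 12.5uM H3K4Me3, 25uM a-ketoglutarate, ascorbate, Fe2+, NAD+ and formaldehyde dehydrogenase was then added. NADH fluorescence (340/450 nm) was read initially and after 30 min.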

Lysine-specific demethylase 5B (Homo sapiens), sequence (Q9UGL1 whole entry, looked up): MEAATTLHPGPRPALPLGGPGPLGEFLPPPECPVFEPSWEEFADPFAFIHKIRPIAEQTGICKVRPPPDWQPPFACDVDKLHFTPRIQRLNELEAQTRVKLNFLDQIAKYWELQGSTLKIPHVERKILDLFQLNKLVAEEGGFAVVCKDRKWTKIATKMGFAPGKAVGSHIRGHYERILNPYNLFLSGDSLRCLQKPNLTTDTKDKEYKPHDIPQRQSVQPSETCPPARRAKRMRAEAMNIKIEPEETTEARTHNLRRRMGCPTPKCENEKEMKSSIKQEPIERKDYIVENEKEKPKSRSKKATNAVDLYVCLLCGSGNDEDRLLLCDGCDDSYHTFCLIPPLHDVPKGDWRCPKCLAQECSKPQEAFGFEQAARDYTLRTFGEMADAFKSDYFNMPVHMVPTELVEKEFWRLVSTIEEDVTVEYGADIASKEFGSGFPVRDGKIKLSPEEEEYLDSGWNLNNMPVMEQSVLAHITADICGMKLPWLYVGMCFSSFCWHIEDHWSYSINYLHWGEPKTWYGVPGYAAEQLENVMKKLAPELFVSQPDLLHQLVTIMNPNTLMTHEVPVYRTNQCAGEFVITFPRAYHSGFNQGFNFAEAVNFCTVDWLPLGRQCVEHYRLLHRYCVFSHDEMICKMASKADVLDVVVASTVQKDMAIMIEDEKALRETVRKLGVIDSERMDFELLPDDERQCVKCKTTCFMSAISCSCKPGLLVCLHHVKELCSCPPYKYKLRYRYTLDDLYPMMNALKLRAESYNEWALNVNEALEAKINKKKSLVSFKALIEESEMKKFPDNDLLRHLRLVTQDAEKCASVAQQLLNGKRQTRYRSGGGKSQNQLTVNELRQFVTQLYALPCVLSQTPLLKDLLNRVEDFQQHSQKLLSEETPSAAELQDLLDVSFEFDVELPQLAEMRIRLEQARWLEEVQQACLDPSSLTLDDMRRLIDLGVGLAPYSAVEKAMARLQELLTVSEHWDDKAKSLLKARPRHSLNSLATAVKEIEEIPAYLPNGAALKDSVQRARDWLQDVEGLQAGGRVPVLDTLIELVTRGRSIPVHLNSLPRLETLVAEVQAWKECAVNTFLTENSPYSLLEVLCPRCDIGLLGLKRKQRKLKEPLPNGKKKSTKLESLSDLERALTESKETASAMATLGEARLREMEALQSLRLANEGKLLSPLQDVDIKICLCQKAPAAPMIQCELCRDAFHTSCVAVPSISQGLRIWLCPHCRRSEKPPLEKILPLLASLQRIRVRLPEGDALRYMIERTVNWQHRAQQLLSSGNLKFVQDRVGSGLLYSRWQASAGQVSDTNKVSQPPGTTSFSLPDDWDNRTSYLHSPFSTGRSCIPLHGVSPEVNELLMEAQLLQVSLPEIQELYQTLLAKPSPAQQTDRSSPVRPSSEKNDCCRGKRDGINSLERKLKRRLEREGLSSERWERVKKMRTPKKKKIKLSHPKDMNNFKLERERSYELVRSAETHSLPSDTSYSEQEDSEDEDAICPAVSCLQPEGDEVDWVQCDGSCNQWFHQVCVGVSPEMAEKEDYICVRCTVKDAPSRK

Row | SMILES | Potency
1 | CN(C)C(=O)Oc1cccc([N+](C)(C)C)c1 | inactive
2 | C=CCc1ccccc1OCC(O)CNC(C)C (stereo unspecified) | inactive
3 | N[C@@H](COP(=O)(O)O)C(=O)O | inactive
4 | CCC(=O)c1ccc2c(c1)N(CCCN(C)C)c1ccccc1S2 | inactive
5 | CNCCC(Oc1ccccc1OC)c1ccccc1 (stereo unspecified) | inactive
6 | CCCNC(C)C(=O)Nc1ccccc1C (stereo unspecified) | inactive
7 | CCn1ccnc1CC1COc2ccccc2O1 (stereo unspecified) | inactive
8 | Cc1nnc(SCC2=C(C(=O)O)N3C(=O)[C@@H](NC(=O)Cn4cnnn4)[C@H]3SC2)s1 | inactive
9 | CN(C)CC[C@@H](c1ccc(Br)cc1)c1ccccn1 | inactive
10 | CC[N+](C)(C)c1cccc(O)c1 | inactive
11 | COc1cc(Cc2cnc(N)nc2N)cc(OC)c1OC | inactive
